From PubChem
PI4K2A inh: qHTS for small molecular inhibitors of PI4K2A | 420,000 tested, 0.13% active | AID 1346378, 2018 | Phosphatidylinositol 4-kinase type 2-alpha (Homo sapiens), Q9BTU6 | activity change, negative = inhibition, % at 76.9 µM | purified PI4K2A, ADP-Glo luminescence, 1 h; active compounds read low; in the data active means activity change below about -50%; inconclusive means mostly about -30% to -49%
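Compounds are screened against recombinant PI4K2A using PI as substrate and ATP, the latter dispensed at 300 microM. Reactions run one hour at ambient temperature before ADP-Glo detection; full inhibition defined by wells lacking enzyme.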
TrxR1 substrate: qHTS Assay for Substrates of Mammalian Selenoprotein Thioredoxin Reductase 1 (TrxR1): qHTS; purified TrxR1 substrate turnover, NADPH consumption readout; 390,000 tested, 0.01% active; Thioredoxin reductase 1, cytoplasmic (Rattus norvegicus), O89049; Potency, µM (top dose mostly 114 µM); further: nearly all actives have a fitted effect of over 50% in size
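Rat TrxR1, dispensed at 90 nM, was prereduced with 400 uM NADPH (final) for 5 min at ~22 deg C, then incubated with compound 15 min before 400 uM selenite. A first-read NADPH fluorescence drop versus no-compound background flagged substrates.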
GALK inh: qHTS Assay for Inhibitors of Human Galactokinase (GALK) | Purified GALK, Kinase-Glo residual ATP luminescence | Potency, µM (top dose mostly 57.5 µM), most hits filed as inhibitors | 270,000 tested, 0.007% active
Target sequence (P51570 whole entry, looked up): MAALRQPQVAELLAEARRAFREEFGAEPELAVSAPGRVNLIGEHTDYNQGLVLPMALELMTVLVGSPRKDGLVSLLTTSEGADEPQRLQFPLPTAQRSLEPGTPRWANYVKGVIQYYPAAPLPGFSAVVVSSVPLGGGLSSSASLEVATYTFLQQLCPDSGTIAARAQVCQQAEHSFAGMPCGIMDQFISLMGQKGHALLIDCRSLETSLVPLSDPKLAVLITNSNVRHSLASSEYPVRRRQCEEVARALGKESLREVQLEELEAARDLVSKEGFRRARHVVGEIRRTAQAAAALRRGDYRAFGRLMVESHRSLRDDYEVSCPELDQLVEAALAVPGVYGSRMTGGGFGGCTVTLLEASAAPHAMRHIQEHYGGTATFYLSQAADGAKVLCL
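Luminescence from leftover ATP (Ultra-Glo luciferase/luciferin) served as read-out after a 1 h room-temperature reaction of 5 nM GALK with 35 uM ATP and 100 uM galactose.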
rTrxR1 inhibitor: qHTS Assay for Inhibitors of Mammalian Selenoprotein Thioredoxin Reductase 1 (TrxR1): qHTS. Thioredoxin reductase 1, cytoplasmic (Rattus norvegicus), O89049. recombinant rTrxR1, NADPH fluorescence consumption, selenite substrate. Potency, µM (series often up to 114 µM), actives largely listed as inhibitors. 390,000 tested, 1% active. AID 588453, 2011; further: nearly all actives have a fitted effect of over 65% in size
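Rat TrxR1 (90 nM in the dispensed reagent) was pre-reduced with 400 uM NADPH for 5 min at room temperature, then incubated with compound for 15 min. After 400 uM selenite was added, NADPH fluorescence (Ex 340/Em 450 nm) was followed for 8 min.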
A number is an active result; – = inactive; ? = inconclusive; · = no result given; [ ] = remark or other dose. An excerpt weighted towards active compounds, which were near 1.1% of everything screened. Unless noted, the call rests on the fitted dose curve; in most records, active means well fitted curve in the direction sought with a large enough effect; inconclusive means small, poorly fitted or top-dose-only effect, or another doubt; inactive means no such curve, though single readings can be large; an effect the other way counts as inactive or inconclusive.

SMILES | PI4K2A inh | TrxR1 substrate | GALK inh | rTrxR1 inhibitor
Cc1ccc(-c2c(CN3CCN(c4cc(Cl)ccc4C)CC3)csc2C)cc1 | – | – | · | –
c1ccc(-c2cn3nc4c(nc3n2)CCCC4)cc1 | -52 | – | – | –
CCC(=O)NC(=S)Nc1ccc(NC(=O)c2ccco2)cc1 | – | – | – | –
COc1ccc(CC(=O)Nc2nc(OCC(F)(F)F)cnc2-c2ccc(Cl)cc2Cl)cc1 | – | · | · | ·
CCC(C)NC(=O)Nc1ccc(Br)cc1 (stereo not given) | – | – | – | –
CSc1cccc(NC(=O)/C=C/c2ccccc2)c1 | – | – | – | –
COC(=O)[C@]12C[C@H](CC(=O)NCCCCc3ccccc3)C(=O)N(CCC3=CCCCC3)C1=C[C@H](C1CCCC1)O[C@@H]2C | – | · | · | ·
CN1CCN(c2cc(=O)n(Cc3ccc(F)cc3)c(=O)[nH]2)CC1 | – | – | – | 14.1µM
O=C1C2C(C(=O)N1/N=C/c1ccc([N+](=O)[O-])o1)C1C=CC2C12CC2 (stereo not given) | – | – | – | 56.2µM
O=C(Nc1ccc2nc(-c3ccco3)c(-c3ccco3)nc2c1)N1CCN(c2ccccn2)CC1 | ? | – | – | 1.4µM
CCOC(=O)CCCc1sc(N)nc1-c1[nH]c(=O)[nH]c1C | – | – | – | 7.9µM
O=C(Nc1nccs1)c1cc(-c2ccco2)nc2ccccc12 | – | – | – | –
CCNC(=O)COC(=O)c1cc(-c2ccco2)nc2ccccc12 | – | – | · | 11µM
Cc1cnc2c3c(cc(Cl)c2c1)-c1ccccc1S(=O)(=O)N3 | · | – | · | 31.6µM
O=C(Cc1cc(=O)[nH][nH]1)N/N=C/c1c(F)cccc1Cl | – | – | – | –
C=CCn1c(SCC(=O)NCC2CCCO2)nc2scc(-c3ccc(OC)cc3)c2c1=O (stereo not given) | – | – | – | –
Cn1nnnc1SCCNCc1ccc(OCc2ccc(Cl)cc2)cc1 | – | – | · | –
O=C1[C@@H]2C(c3cccnc3)=NO[C@@H]2C(=O)N1c1ccc(Br)cc1 | – | – | – | 28µM
O=c1c(Cl)cc(Cl)nn1-c1ccccc1 | – | – | – | 25µM
COC(=O)C1CC1[C@H](NC(=O)c1cccnc1)c1ccccc1 (stereo not given in full) | · | – | · | –
O=c1c2c(-c3ccco3)csc2nc(SCc2cn3cccnc3n2)n1-c1ccccc1 | -58.2 | –[11.4 µM] | – | –[11.4 µM]
C=CCOc1ccc(C[C@H](N)C(=O)NC[C@H]2O[C@@H](n3cc(C)c(=O)[nH]c3=O)C[C@@H]2O)cc1 | – | · | · | ·
Cc1ccccc1N=Cc1cccc(O)c1O | – | ? | · | 70.8µM
O=C(C1=C(O)C(=O)N(Cc2ccco2)C1c1cccnc1)c1cc2ccccc2o1 (stereo not given) | – | – | – | 12.6µM
COc1cc2c(cc1OC)C(Cc1ccc(O)cc1)NCC2 (stereo not given) | – | – | · | –
SMILES | PI4K2A inh | TrxR1 substrate | GALK inh | rTrxR1 inhibitor
COC(=O)C1=C[C@@H](C(=O)OC)C2C3=C(C(=O)[C@@]2(C)NC(=O)c2ccccc2)[C@H](C)[C@@H]2C(=O)NC(=O)[C@@H]2[C@@H]3C1 (stereo not given in full) | · | – | · | –
O=C1C2C3C=CC(C4CC34)C2C(=O)N1/N=C/c1ccc([N+](=O)[O-])o1 (stereo not given) | – | – | – | 14.1µM
O=C(CSc1nc2scc(-c3ccco3)c2c(=O)n1-c1ccccc1)N1CCOCC1 | – | –[0.457 µM] | – | –
CCOc1ccc(-n2c(SCC(=O)Nc3ccc(S(=O)(=O)Nc4nccs4)cc3)nnc2-c2ccc(C(C)(C)C)cc2)cc1 | – | · | · | ·
OC(COc1ccc(CNCCc2ccccc2F)cc1)CN1CCCCC1 (stereo not given) | – | – | – | –
CCCN(CCC)Cc1cc2ccccc2c2c1COC2 | – | – | – | –
CC(=O)N1CCN(C(=O)CC2OC(=O)c3ccccc32)CC1 (stereo not given) | – | – | – | 2.5µM
Cc1ccccc1C(=O)N/N=C/c1ccc([N+](=O)[O-])s1 | – | – | – | ?
O=C(OCC(=O)N1N=C(c2ccc(Cl)cc2)CC1c1ccco1)c1cccnc1 (stereo not given) | – | – | · | 7.08µM
O=C(Oc1ccc2ccc(=O)oc2c1)c1ccccc1 | – | – | – | –
COC1CCN(Cc2c(C(=O)N3CCc4ccccc4C3)nc3ccc(Cl)cn23)CC1 | – | – | – | –
O=C(Nc1ccc(N2CCOCC2)cc1)c1ccc2nc(-c3ccco3)c(-c3ccco3)nc2c1 | – | – | – | –
CC(=O)c1cccc(NC(=S)NC(=O)c2cccc(Cl)c2)c1 | – | – | – | ?
Nc1ncnc2c1ncn2Cc1c(F)cccc1Cl | – | · | · | ·
CCOC(=O)COc1ccc2ccccc2c1/C=C/[N+](=O)[O-] | – | – | – | 7.1µM
C(=C\n1nnc2ccccc21)/c1ccc[nH]1 | – | – | · | 13µM
CSc1ccc(/C=C/C(=O)Nc2ccccc2)cc1 | -52 | – | – | –
C#CCOCCOCCOCCNc1nc(N2CCN(C(=O)[C@H](CCCCN)n3cc(CCCC)nn3)CC2)nc(N2CCN(C(=O)[C@H](Cc3ccc(O)cc3)n3cc(CCO)nn3)CC2)n1 | – | – | · | 14µM
CCCCC1(Br)C(=O)N(c2ccccc2)N(c2ccccc2)C1=O | – | – | · | 28µM
COc1ccc(CNC(=O)COC(=O)c2cc(-c3ccco3)nc3ccccc23)cc1 | · | · | – | ·
COc1ccc(N(C(=O)CCl)C(C(=O)NCCc2ccccc2)c2cccs2)cc1Cl (stereo not given) | – | – | – | 14µM
COC(=O)c1cc(-c2ccc(C)o2)nc2ccccc12 | – | – | – | 32µM
O=S(=O)(CC1NCCc2ccccc21)NCCc1ccccc1 (stereo not given) | – | · | · | ·
O=C(Nc1ccccc1Br)c1cnn2c1NC(=C1CC1)C=C2C(F)F | · | – | · | –
NS(=O)(=O)c1ccc(CCNC(=S)NC(=O)c2ccccc2Br)cc1 | – | –[2.29 µM] | · | –[2.29 µM]
CCN(CC)C(=O)Nc1ccc(OCC(O)CNC(C)(C)C)c(C(C)=O)c1 (stereo not given) | – | · | · | ·
CCC(CN)=C(c1ccccc1)c1ccccc1 | – | · | · | ·
CCCCC(=O)NC(=S)Nc1cccc(NC(=O)c2ccco2)c1 | – | – | – | 8.9µM
COc1cc(/C=N/NC(=O)c2nonc2C)ccc1O | – | – | – | –
